# From PubChem BioAssay AID2441 (National Center for Advancing Translational Sciences (NCATS), 2010)
# The list shows a part of the results. Results filed as inconclusive are left out. Calls of active or inactive are those of the source. The call rests on the fitted dose curve; in most records, active means well fitted inhibition curve with a large enough effect; inconclusive means small, poorly fitted or top-dose-only effect; inactive means flat fitted curve, though single readings scatter.
# Assay: Cell cycle validation with wells to cells screening paradigm
# Settings: HeLa cell cycle G2/M arrest, Hoechst DNA content imaging
# Excerpt: Understanding cell cycle regulation is a critical component in combating various diseases such as cancer. Proper execution of cell cycle activity is essential for processes such as cell growth, DNA replication, and mitosis and surveillance mechanisms function as cell cycle checkpoints at the G1, S, and G2/M phases. Thus, profiling agents which disrupt cancer cell division represents a large effort in oncology-based studies. Compound-induced cell cycle perturbations can be analyzed through changes in specific cell cycle phase markers, such as DNA content, using high content screening. […] Furthermore, recent imaging based studies have performed cell cycle analysis following compound treatment where phenotypic fingerprints for phases of the cell cycle were determined or concentration-response based testing of selected compounds and drugs was used to measure a phenotypic profile in a dose-dependent manner. […]
# Reagents: 70% EtOH, Hoechst Stain, PBS Controls: 7.6 uM (final starting concentration) Vinblastine and 38.3 uM (final starting concentration) nocodazole were dispensed into columns 1 and 2, respectively, and titrated 1:2 in DMSO (16-point in duplicate). […] Plates were read on the Acumen eX3 system and concentration response curves were generated after the readings. […]
row,SMILES,Potency
1,O=c1cc(-c2ccccc2)[nH]c2nc(Cl)ccc12,2 µM (active)
